# GalR3 antagonist: human GalR3 antagonism; inhibition, % at 3 µM; O60755; 360,000 tested, 0.44% active; HEK293 GalR3-CNG cAMP membrane potential fluorescence; galR3 body fused to GalR1 C-terminus;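 active = inhibition above the screen-wide average plus 3 SD, cut at about 13% in these data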;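 also: forskolin and galanin both at EC90 stimulate the cells; cAMP rise reported by CNG channel membrane potential dye signal; 0% = forskolin plus galanin with DMSO and 100% = forskolin alone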
# Target sequence (O60755 1-299 limits assumed): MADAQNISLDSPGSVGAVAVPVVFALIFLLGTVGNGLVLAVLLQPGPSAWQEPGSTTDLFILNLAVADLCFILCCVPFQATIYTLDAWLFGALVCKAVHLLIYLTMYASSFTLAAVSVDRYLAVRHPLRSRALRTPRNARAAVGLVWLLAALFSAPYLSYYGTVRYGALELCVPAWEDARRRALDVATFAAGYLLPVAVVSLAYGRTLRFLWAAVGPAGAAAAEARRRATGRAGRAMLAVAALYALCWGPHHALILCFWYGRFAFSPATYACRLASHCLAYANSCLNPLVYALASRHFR
# Gli-Sufu antag: blocks Gli-Sufu signaling in a luciferase reporter. inhibition, % at 5 µM. Sufu-KO-LIGHT fibroblasts, Gli luciferase reporter luminescence. 340,000 tested, 0.74% active;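 active = inhibition above about 55%, limit read from the data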;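 also: 0% = DMSO-treated cells and 100% = wells with medium but no cells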
# HIV Env fusion: inhibitors of HIV Env-mediated cell fusion | HeLa-JRFL Env/CEM21 cell fusion, luciferase | inhibition, % at 12.3 µM | 360,000 tested, 1.1% active;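 active = mean replicate inhibition score of at least 50 and every replicate individually at or above 50; inconclusive = only one of the two criteria met; inactive = mean below 50 and not all replicates reaching 50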;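 also: 0% = plate neutral controls and 100% = maraviroc near 300 nM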
# aDG glyco act: increases alpha dystroglycan glycosylation; Pro5-aDG cells, alpha-DG glycosylation AlphaScreen (IIH6); 0% Pro5, 100% B10-LARGE cell signal; activation, % at 10 µM; 360,000 tested, 0.22% active; AID 624168;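 active = activation of at least 8% versus controls, or a plate z-score of at least 8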;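 also: Pro5 are CHO cells carrying HIG-tagged alpha-DG that lacks glycosylation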
# NR2F2 inh: inhibitors of human COUP-TFII (NR2F2); 370,000 tested, 0.7% active; inhibition, % at 8.6 µM; P24468; AID 686940; HEK293T NGFI-A luciferase reporter, luminescence;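 active = inhibition above a per-plate cutoff, mean inhibition of test wells between control levels plus 3 SD, cut at about 38% in these data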;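 also: cells cotransfected with COUP-TFII expression vector driving the NGFI-A reporter; 0% = median of COUP-TF2 test wells and 100% = reporter-only cells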
# Target sequence (P24468 whole entry, looked up): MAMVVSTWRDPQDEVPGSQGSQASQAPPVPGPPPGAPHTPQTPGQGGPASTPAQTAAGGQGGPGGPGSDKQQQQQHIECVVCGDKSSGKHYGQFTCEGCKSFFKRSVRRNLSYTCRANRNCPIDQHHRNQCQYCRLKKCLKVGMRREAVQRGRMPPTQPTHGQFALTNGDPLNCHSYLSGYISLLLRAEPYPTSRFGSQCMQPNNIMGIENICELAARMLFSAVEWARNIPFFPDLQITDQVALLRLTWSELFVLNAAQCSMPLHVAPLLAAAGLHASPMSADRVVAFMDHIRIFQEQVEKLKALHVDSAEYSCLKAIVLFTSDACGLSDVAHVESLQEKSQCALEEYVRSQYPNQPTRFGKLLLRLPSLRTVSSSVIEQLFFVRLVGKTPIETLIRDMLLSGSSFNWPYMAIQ
# Gli-Sufu confirm: Gli-SUFU antagonism confirmation, single concentration; shares compounds with Gli-Sufu antag; Sufu-KO-LIGHT cells, Gli luciferase reporter, luminescence; inhibition, % at 5 µM; 2,500 tested, 40% active;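 active = mean inhibition at 5 µM reaching about 45%, limit read from the data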;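 also: plate controls were DMSO-treated cells for no effect and wells lacking cells for full effect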
# SufuKO cytotox: cytotoxic in Gli-SUFU antagonist counter-screen; shares compounds with Gli-Sufu antag; Sufu-KO-LIGHT cells cytotoxicity, ATP luminescence; cytotoxicity, % at 5 µM; 2,500 tested, 32% active;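 active = mean cytotoxicity at 5 µM above about 25%, limit read from the data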;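 also: cells exposed to compound overnight for roughly 16 to 18 hours; plate controls were DMSO wells with cells for no effect and medium without cells for full effect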
# Wnt3a counter: Wnt3a reporter inhibition counter-screen; shares compounds with Gli-Sufu antag; Wnt-LIGHT cells, Wnt3a-driven luciferase reporter, luminescence; inhibition, % at 6.25 µM; 2,500 tested, 20% active;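 active = mean inhibition above about 25%, limit read from the data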
# Starred values were filed as active, the others as inactive; ? = inconclusive; nt = not tested or not shown; [ ] = remark or other dose. In the library only some 2.1% were active in any assay of this set; here they are far more common.
SMILES,GalR3 antagonist,Gli-Sufu antag,HIV Env fusion,aDG glyco act,NR2F2 inh,Gli-Sufu confirm,SufuKO cytotox,Wnt3a counter
O=C(NC1CCN(Cc2ccccc2)CC1)C1CCN(S(=O)(=O)c2cccc3nsnc23)CC1,-5,59*,nt,0,2,19,29*,-5
Cc1cc(=O)oc2cc(O)cc(O)c12,-1,-1,-7,0,-5,nt,nt,nt
CCN(Cc1ccc(NC(C)=O)cc1)CC1CCCN(CCc2cccc(OC)c2)C1 (configuration not stated),-9,61*,3,0,6,22,12,50*
O=C(CSCCc1ccccn1)Nc1ccccn1,1,96*,nt,0,-3,8,25,-6
COc1ccc(S(=O)(=O)NCc2ccccn2)cc1OC,-8,-11,14,0,0,nt,nt,nt
Cc1nnc(C)c2c(C)n(-c3ccccc3)c(C)c12,-8,59*,-434,0,-11,37,14,-15
C[C@H](CO)N1C[C@H](C)[C@H](CN(C)S(=O)(=O)c2ccccc2)Oc2c(NS(=O)(=O)c3ccccc3)cccc2C1=O,nt,nt,2[16.7 µM],nt,nt,nt,nt,nt
N#Cc1c(-c2cccc(Br)c2)cc(-c2cccnc2)nc1N,-12,53,nt,1,-32,20,0,-21
CCOc1ccc(S(=O)(=O)N2CCCCC2)cc1NC(=O)c1cccnc1OCC,-5,56*,nt,0,12,28,19,-41
Cc1c(OCC(=O)C(C)(C)C)ccc2c3c(c(=O)oc12)CCCC3,-8,62*,26,0,-19,27,7,-50
COc1ccc(CCN(Cc2cccs2)S(=O)(=O)c2ccc(S(=O)(=O)N3CCC(C)CC3)cc2)cc1OC,-4,10,12,0,1,nt,nt,nt
CCCCNC(=O)CNC(=O)c1nn(-c2ccc(OC)cc2OC)c(=O)c2ccccc12,-5,8,?,0,6,nt,nt,nt
O=C(NCC[C@H]1CC[C@H](NC(=O)C2CCC2)[C@@H](CO)O1)c1cc(Cl)cc(Cl)c1,nt,nt,-13[16.7 µM],nt,nt,nt,nt,nt
Cc1noc(NS(=O)(=O)c2ccc(NC(=O)c3cnc4n(c3=O)CCS4)cc2)c1C,-7,95*,4,2,0,15,4,-8
C[C@@H]1CCCCO[C@H](CN(C)C(=O)Cc2ccccc2)[C@@H](C)CN([C@@H](C)CO)C(=O)c2cc(NS(=O)(=O)c3cn(C)cn3)ccc2O1,nt,nt,-6[16.7 µM],nt,nt,nt,nt,nt
COc1ccc(S(=O)(=O)Nc2ccc3c(c2)C(=O)N([C@@H](C)CO)C[C@H](C)[C@@H](CN(C)S(=O)(=O)c2cccs2)OCCCC[C@H](C)O3)cc1,nt,nt,-14[16.7 µM],nt,nt,nt,nt,nt
Cc1cccc(Oc2nc(-c3ccccn3)nc3ccccc23)c1,-6,-4,1,2,-12,nt,nt,nt
O=C(c1ccc2c(=O)n(-c3ccccc3)c(=S)[nH]c2c1)N1CCCCC1,-8,60*,13,4,37,55*,36*,7
CN1/C(=C\C(=O)CN2C(=O)NC3(CCCCCC3)C2=O)C(C)(C)c2ccccc21,-6,70*,19,1,-12,41,52*,-31
O=C(Nc1ncc(Cc2ccc(SC(F)F)cc2)s1)c1ccc(OC(F)F)cc1,10,60*,-9,0,-54,71*,66*,4
COc1ccc(CN(C)C[C@H]2OCCCC[C@@H](C)Oc3ccc(NS(=O)(=O)c4cccs4)cc3C(=O)N([C@H](C)CO)C[C@@H]2C)cc1,nt,nt,11[16.7 µM],nt,nt,nt,nt,nt
C[C@@H]1CN([C@@H](C)CO)C(=O)c2cc(NS(=O)(=O)c3ccc(F)cc3)ccc2O[C@@H](C)CCCCO[C@H]1CN(C)C(=O)c1ccncc1,nt,nt,-14[16.7 µM],nt,nt,nt,nt,nt
COCCNC(=O)CSCc1nc(-c2ccc(SC)cc2)oc1C,-1,55*,-4,0,1,66*,12,8
c1ccc(Cn2c(-c3ccccc3)c[n+]3c2SCCC3)cc1,-5,70*,9,0,13,67*,37*,11
Nc1ccc(-n2nc3ccccc3n2)cc1,-2,-39,-22,0,-3,nt,nt,nt
SMILES,GalR3 antagonist,Gli-Sufu antag,HIV Env fusion,aDG glyco act,NR2F2 inh,Gli-Sufu confirm,SufuKO cytotox,Wnt3a counter
COc1ccc(S(=O)(=O)N(C)C[C@@H]2Oc3c(NC(=O)c4ccc(-c5nccs5)cc4)cccc3C(=O)N([C@H](C)CO)C[C@H]2C)cc1,nt,nt,-111[16.7 µM],nt,nt,nt,nt,nt
C#CC[N+]1(CC#Cc2cccc(C)c2)CCCCC1,1,47,14,0,-11,nt,nt,nt
COc1cc(/C=N/NC(=O)c2cc(-c3ccccc3)nc3ccccc23)ccc1O,-12,59*,3,0,10,11,15,-98
COc1ccc(CNC(=O)C[C@H]2CC[C@@H]3[C@@H](COc4ccc(NC(C)=O)cc4C(=O)N3C)O2)cc1,nt,nt,-6[16.7 µM],nt,nt,nt,nt,nt
O=C(C[C@H]1CC[C@@H](NC(=O)Cc2ccccn2)[C@@H](CO)O1)NCCc1ccccc1,nt,nt,-5[16.7 µM],nt,nt,nt,nt,nt
COc1ccc(-n2nc(C(=O)NCC(=O)NCCC3=CCCCC3)c3ccccc3c2=O)c(OC)c1,-9,56*,-1,0,0,20,8,-57
COc1cc2c(cc1OC)-c1cc(Nc3ccc(F)cc3)nc(=O)n1CC2,9,1,-11,0,-33,nt,nt,nt
CC(C)(C)c1[nH]nc2c1C(c1ccco1)C(C#N)=C(N)O2 (configuration not stated),-5,54,6,0,3,10,24,-13
C[C@H]1CN([C@@H](C)CO)C(=O)c2cc(NC(=O)Nc3ccc(F)cc3)ccc2O[C@@H]1CN(C)Cc1ccc(Oc2ccccc2)cc1,nt,nt,10[16.7 µM],nt,nt,nt,nt,nt
O=C(COC(=O)c1ccc2[nH]c3c(c2c1)CCCC3)Nc1ccccc1Cl,6,51,-17,0,5,47*,7,-23
O=C(Cn1cc(C(F)(F)F)ccc1=O)N/N=C/c1ccc(O)cc1,-7,0,5,0,7,nt,nt,nt
CCOC(=O)c1c(NC(=O)C[n+]2ccc(Cc3ccccc3)cc2)sc(C)c1C,-5,52,3,0,11,36,15,6
CS(=O)(=O)c1nc(S(=O)(=O)c2ccc(Cl)cc2)c(NCCCn2ccnc2)s1,-7,57*,-6,0,-18,11,6,3
COc1ccccc1N(CC(=O)Nc1ccccc1)S(=O)(=O)c1cccs1,-4,-3,-1,0,-1,nt,nt,nt
COc1ccc(C(=O)Nc2ccc(N3CCN(Cc4ccccc4)CC3)cc2)cc1,-6,-5,9,0,-22,nt,nt,nt
Clc1ccc(-c2c[n+](Cc3ccc(Cl)cc3Cl)c3n2CCCCC3)cc1,-1,66*,20,0,24,75*,30*,-27
CCOC(=O)N1CCC(NC(=O)CSCc2nc(-c3ccc(OCC)cc3)oc2C)CC1,-8,6,4,0,-5,nt,nt,nt
CC(C)N(C(=S)Nc1cccc(S(=O)(=O)N(C)C)c1)c1ccccc1,2,55,8,0,5,12,1,-27

# Source: PubChem BioAssay
